# Reference: PMC4081100, “A DNA-binding-site landscape and regulatory network analysis for NAC transcription factors in Arabidopsis thaliana”
# What was measured:
# Experiment in all cases: universal protein binding microarray (PBM); transcription factors of Arabidopsis thaliana; high values mean tight binding
# Details in all cases: protein: recombinant; tags: GST; chain copies: 2; dsDNA, one strand shown
# [1] = target: T1, GST-ANAC092(1-176) (Arabidopsis thaliana, UniProt Q9FKA0 1-176)
# T1 sequence: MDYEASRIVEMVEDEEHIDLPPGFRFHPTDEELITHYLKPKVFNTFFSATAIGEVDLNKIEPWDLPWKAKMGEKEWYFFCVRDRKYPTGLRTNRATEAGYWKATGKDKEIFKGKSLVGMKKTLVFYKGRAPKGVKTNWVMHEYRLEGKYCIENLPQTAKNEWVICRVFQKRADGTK
# How it was run: (§1)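 Protein amounts were determined by A280 or anti-GST western blot after glutathione–Sepharose 4B purification of GST-tagged proteins induced in cells, with zinc acetate included for zinc-finger proteins. Duplicate runs at 200 to 500 nM final were done on custom all-10-mer Agilent 4 × 180K arrays made double-stranded by primer extension. The normalised enrichment score (E-score) over gapped and ungapped 8-mers is the measure of binding.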
# [2] = target: GST-NTL6(1-168) (Arabidopsis thaliana, UniProt Q9SCK6 1-168)
# How it was run: as §1
# [3] = target: T2, GST-ANAC055(1-171) (Arabidopsis thaliana, UniProt Q9LDY8 1-171)
# T2 sequence: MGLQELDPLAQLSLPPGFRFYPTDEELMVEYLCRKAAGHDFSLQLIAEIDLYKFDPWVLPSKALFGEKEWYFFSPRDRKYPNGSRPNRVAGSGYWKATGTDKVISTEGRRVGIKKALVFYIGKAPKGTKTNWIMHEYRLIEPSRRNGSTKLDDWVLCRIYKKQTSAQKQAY
# How it was run: as §1
# [4] = target: T3, GST-ATAF1 NAC domain (Arabidopsis thaliana, UniProt Q39013 7-158)
# T3 sequence: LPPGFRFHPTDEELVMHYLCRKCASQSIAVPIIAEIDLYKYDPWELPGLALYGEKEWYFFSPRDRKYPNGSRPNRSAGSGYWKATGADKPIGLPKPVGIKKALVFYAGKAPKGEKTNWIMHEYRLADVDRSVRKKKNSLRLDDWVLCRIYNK
# How it was run: as §1
# [5] = target: T4, GST-ANAC092(1-285) full length (Arabidopsis thaliana, UniProt Q9FKA0 1-285)
# T4 sequence: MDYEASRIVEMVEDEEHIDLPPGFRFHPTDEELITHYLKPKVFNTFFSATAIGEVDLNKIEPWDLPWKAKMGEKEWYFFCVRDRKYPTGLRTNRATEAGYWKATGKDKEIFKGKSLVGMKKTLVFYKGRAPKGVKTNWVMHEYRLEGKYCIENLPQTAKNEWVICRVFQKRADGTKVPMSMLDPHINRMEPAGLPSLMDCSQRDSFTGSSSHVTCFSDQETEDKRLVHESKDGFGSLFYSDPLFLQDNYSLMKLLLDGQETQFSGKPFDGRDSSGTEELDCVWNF
# How it was run: as §1
# [6] = target: T5, GST-NST2(1-184) (Arabidopsis thaliana, UniProt Q9M274 1-184)
# T5 sequence: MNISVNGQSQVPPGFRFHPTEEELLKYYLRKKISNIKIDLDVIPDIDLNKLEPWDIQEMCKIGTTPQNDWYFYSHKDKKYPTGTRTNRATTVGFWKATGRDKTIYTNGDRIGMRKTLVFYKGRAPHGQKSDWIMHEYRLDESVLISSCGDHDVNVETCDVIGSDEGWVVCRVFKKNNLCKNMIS
# How it was run: as §1
# [7] = target: T6, GST-SND1(1-203) (Arabidopsis thaliana, UniProt Q9LPI7 1-203)
# T6 sequence: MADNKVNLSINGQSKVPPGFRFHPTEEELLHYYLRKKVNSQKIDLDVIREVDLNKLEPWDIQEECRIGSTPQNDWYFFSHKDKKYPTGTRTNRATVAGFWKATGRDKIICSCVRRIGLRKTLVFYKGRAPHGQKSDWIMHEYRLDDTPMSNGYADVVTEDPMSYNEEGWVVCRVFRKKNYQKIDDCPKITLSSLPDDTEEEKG
# How it was run: as §1
# [8] = target: T7, GST-VND3 NAC domain (Arabidopsis thaliana, UniProt Q9FH59 12-162)
# T7 sequence: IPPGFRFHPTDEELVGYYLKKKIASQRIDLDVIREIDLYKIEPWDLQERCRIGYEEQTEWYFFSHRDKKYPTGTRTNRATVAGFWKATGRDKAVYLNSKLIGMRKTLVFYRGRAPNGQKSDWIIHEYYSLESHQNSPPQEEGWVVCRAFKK
# How it was run: as §1
# [9] = target: T8, GST-VND7 NAC domain (Arabidopsis thaliana, UniProt Q9C8W9 9-158)
# T8 sequence: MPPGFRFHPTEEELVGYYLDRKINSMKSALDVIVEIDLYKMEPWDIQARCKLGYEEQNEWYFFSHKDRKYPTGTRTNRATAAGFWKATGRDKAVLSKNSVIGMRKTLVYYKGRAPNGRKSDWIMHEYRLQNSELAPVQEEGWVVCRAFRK
# How it was run: as §1
# [10] = target: T9, GST-NTL8 NAC domain (Arabidopsis thaliana, UniProt Q9XIN7 14-156)
# T9 sequence: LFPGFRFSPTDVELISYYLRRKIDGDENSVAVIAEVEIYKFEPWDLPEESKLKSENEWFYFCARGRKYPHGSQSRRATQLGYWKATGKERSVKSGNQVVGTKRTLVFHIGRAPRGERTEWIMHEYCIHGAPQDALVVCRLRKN
# How it was run: as §1
# [11] = target: T10, GST-ANAC019 NAC domain (Arabidopsis thaliana, UniProt Q9C932 14-162)
# T10 sequence: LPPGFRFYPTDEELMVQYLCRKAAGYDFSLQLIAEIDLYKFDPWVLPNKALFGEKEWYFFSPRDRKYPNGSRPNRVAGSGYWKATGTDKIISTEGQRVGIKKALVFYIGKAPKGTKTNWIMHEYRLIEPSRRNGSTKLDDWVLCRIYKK
# How it was run: as §1
# [12] = target: T11, GST-NAP(1-166) (Arabidopsis thaliana, UniProt O49255 1-166)
# T11 sequence: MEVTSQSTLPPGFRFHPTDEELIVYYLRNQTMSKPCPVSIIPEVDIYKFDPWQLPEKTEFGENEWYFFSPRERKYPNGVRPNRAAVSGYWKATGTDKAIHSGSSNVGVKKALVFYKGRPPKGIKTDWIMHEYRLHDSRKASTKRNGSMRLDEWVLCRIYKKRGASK
# How it was run: as §1
# Chain of GST-NTL6(1-168) (Q9SCK6 1-168): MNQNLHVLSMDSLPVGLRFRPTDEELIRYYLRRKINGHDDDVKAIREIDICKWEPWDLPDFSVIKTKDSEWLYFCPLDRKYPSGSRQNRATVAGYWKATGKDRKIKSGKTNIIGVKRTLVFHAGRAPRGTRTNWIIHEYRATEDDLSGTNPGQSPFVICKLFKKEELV
Sequence,binding signal [1],binding signal [2],binding signal [3],binding signal [4],binding signal [5],binding signal [6],binding signal [7],binding signal [8],binding signal [9],binding signal [10],binding signal [11],binding signal [12]
CTAAGTTA,0.294 E-score,0.393 E-score,0.13 E-score,0.173 E-score,0.279 E-score,0.282 E-score,0.413 E-score,0.21 E-score,0.0803 E-score,,,
GAAGCAAC,0.372 E-score,0.399 E-score,0.142 E-score,0.103 E-score,0.417 E-score,0.282 E-score,0.443 E-score,0.0788 E-score,0.228 E-score,0.416 E-score,,
AAGCAAGC,0.344 E-score,0.167 E-score,,,0.417 E-score,0.23 E-score,0.443 E-score,0.139 E-score,0.114 E-score,0.209 E-score,0.0929 E-score,
GCAAGCAA,0.367 E-score,0.26 E-score,0.0669 E-score,,0.42 E-score,0.28 E-score,0.4 E-score,0.0906 E-score,0.216 E-score,0.0916 E-score,0.167 E-score,
ATTACTTA,0.279 E-score,0.49 E-score,0.191 E-score,0.168 E-score,0.349 E-score,0.296 E-score,0.38 E-score,0.21 E-score,0.154 E-score,0.31 E-score,,0.0737 E-score
GAGGTAAC,0.191 E-score,0.155 E-score,,0.0779 E-score,0.2 E-score,0.078 E-score,0.236 E-score,0.0659 E-score,0.0864 E-score,0.437 E-score,0.078 E-score,
ATAGCGTA,0.437 E-score,0.0935 E-score,0.136 E-score,0.165 E-score,0.438 E-score,0.355 E-score,0.476 E-score,0.137 E-score,0.254 E-score,,,0.128 E-score
AGGGTAAG,0.0785 E-score,0.245 E-score,,,,0.0565 E-score,0.111 E-score,0.0682 E-score,0.0597 E-score,0.429 E-score,0.0566 E-score,0.0509 E-score
AAAGGAAA,0.196 E-score,0.284 E-score,0.11 E-score,0.153 E-score,0.0862 E-score,0.179 E-score,0.225 E-score,0.166 E-score,0.134 E-score,0.457 E-score,0.105 E-score,
ATTGCTTC,0.259 E-score,0.348 E-score,0.0988 E-score,,0.351 E-score,0.259 E-score,0.411 E-score,0.143 E-score,0.213 E-score,0.278 E-score,0.108 E-score,
CAAGCAAC,0.426 E-score,0.239 E-score,0.139 E-score,,0.442 E-score,0.311 E-score,0.435 E-score,0.164 E-score,0.139 E-score,0.13 E-score,0.1 E-score,
AAGCAATC,0.384 E-score,0.324 E-score,0.0736 E-score,0.108 E-score,0.417 E-score,0.327 E-score,0.466 E-score,0.152 E-score,0.289 E-score,0.264 E-score,0.21 E-score,
AGCGTAAG,0.191 E-score,0.0608 E-score,0.0588 E-score,0.0897 E-score,0.312 E-score,0.172 E-score,0.4 E-score,0.131 E-score,0.141 E-score,0.0559 E-score,,
TAAGAAAA,0.215 E-score,0.454 E-score,0.129 E-score,0.193 E-score,0.269 E-score,0.235 E-score,0.301 E-score,0.137 E-score,0.181 E-score,0.216 E-score,,
GTTTCTTA,0.226 E-score,0.435 E-score,0.185 E-score,0.257 E-score,0.313 E-score,0.311 E-score,0.33 E-score,0.16 E-score,0.0761 E-score,0.28 E-score,0.141 E-score,
